Our source for the Potency and outcome values is PubChem BioAssay (Tox21).

A number with no mark means an inactive call. Results filed as inconclusive are left out. The source made the active and inactive calls. Unless noted, calls follow the shape of the dose curve; as a rule, active = well fitted curve in the direction sought with a large enough effect in the repeat runs; inconclusive = weak or mixed curves; inactive = no such curve, though single readings can be large; an effect the other way counts as inactive or inconclusive.

Experiment [1] in a line: qHTS assay to identify small molecule agonists of the estrogen receptor alpha (ER-alpha) signaling pathway in the presence of an antagonist - cell viability counter screen (AID 1259386).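 Also: series mostly up to about 92 µM; cells exposed to compounds for 22 h at 37 °C before the viability read; nearly all actives have a fitted effect of over 30% in size.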 In outline: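 VM7Luc4E2 cells (endogenous full-length ER-alpha, 4×ERE-luciferase) were held 5 days in phenol red-free medium with 10% charcoal-stripped FBS, plated, then given 10.0nM ICI-182,780 and compounds at 15 concentrations for 22hr at 37C; viability read by CellTiter-Fluor fluorescence.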
On the technique in general: qHTS replaces the single test concentration by a dilution series.

Experiment [2] is described as follows: qHTS assay to identify small molecule antagonists of the progesterone receptor (PR) signaling pathway - cell viability counter screen (AID 1346798). Also: series mostly up to about 92 µM; nearly all actives have a fitted effect of over 50% in size. Summed up:
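Viability was determined by ATP-based luminescence (CellTiter-Glo) in PR-UAS-bla HEK293T cells cultured in 2% charcoal-stripped serum and incubated 16 hr with compounds under R5020 stimulation.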

Experiment [3] is described as follows: qHTS assay to identify small molecule antagonists of the TGF-beta/Smad signaling pathway - cell viability counter screen (AID 1346824). Also: nearly all actives have a fitted effect of over 50% in size. In outline: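 SBE-bla HEK 293T cells, incubated overnight, then compound plus 0.25 ng/mL TGF-beta1 (stock added) for 5 hr at 37 C. Viability was read in the same wells by CellTiter-Glo luminescence after 30 min at room temperature.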

A short description of experiment [4]: qHTS assay to identify small molecule agonists of the TGF-beta/Smad signaling pathway - cell viability counter screen (AID 1346829). Also: top concentration of the series differs between compounds; nearly all actives have a fitted effect of over 45% in size. In outline: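 Luminescence from CellTiter-Glo, read after a 30 min room-temperature incubation, gives cell viability of SBE-bla HEK 293T cells treated 5 hr with compounds at 37 C.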
Experiment [5] is described as follows: qHTS assay to identify small molecule agonists of the TGF-beta/Smad signaling pathway (AID 1346859; active = well fitted activation curve with a large enough effect in the signal ratio in the repeat runs, not every such curve was filed as active; the % refers to the signal ratio; also: series mostly up to about 77 µM). In outline: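 Dual-wavelength fluorescence (460/530 nm emission) quantified beta-lactamase expression under the Smad binding element in HEK 293T cells following 5 hr compound treatment at 37 C.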
Experiment [6] is described as follows: Human pregnane X receptor (PXR) small molecule agonists, qHTS cell viability counter screen (AID 1346977). Also: nearly all actives have a fitted effect of over 50% in size. In outline: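 HepG2 cells stably carrying the PXR-Luc reporter are cultured with 5% charcoal-stripped FBS and treated with compounds for 24hr. CellTiter-Fluor is added at 23hr and fluorescence is read after 1hr.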
Experiment [7] in a line: Caspase-3/7 induction in HepG2 cells by small molecules, qHTS assay (AID 1346978). Also: nearly all actives have a fitted effect of over 15% in size. Summed up:
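Wild-type HepG2 cells, 2,000/well, settled 5 hr at 37 C and 5% CO2, then compound-treated for 17 hr; caspase-3/7 activity read by luminescent Caspase-Glo 3/7 after 30 min at room temperature.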

Experiment [8] in a line: Caspase-3/7 induction in CHO-K1 cells by small molecules, qHTS cell viability counter screen (AID 1346979). Also: nearly all actives have a fitted effect of over 35% in size. Summed up:
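Seeding: 1,500 CHO-K1 cells/well. Rest: 5hr, 37C. Treatment: compounds in DMSO, 16hr. Read: CellTiter-Fluor, 1hr, fluorescence.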

In experiment [9] the target is Nuclear receptor subfamily 1 group I member 2 (Homo sapiens) (UniProt O75469). The experiment can be described thus: Human pregnane X receptor (PXR) small molecule agonists, qHTS assay (AID 1346982). Also: nearly all actives have a fitted effect of over 35% in size. Also: potency is read from the fitted curve at half-maximal effect. Summed up: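 PXR-Luc HepG2 cells (CYP3A4 promoter-driven luciferase) were seeded in medium with 5% charcoal-stripped FBS, left 5 hr at 37 C, then exposed to compounds in DMSO for 24 hr. Luminescence was read after ONE-Glo addition.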

For experiment [10], the target named is Acetylcholinesterase (Homo sapiens) (UniProt P22303). Kind of experiment: Acetylcholinesterase (AChE) small molecule antagonists: colormetric cell-based qHTS assay (AID 1347395; calls by dose curve; also: nearly all actives have a fitted effect of over 30% in size). In outline: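 Quantitative HTS in attached SH-SY5Y cells: 30 min compound exposure, then 90 min with acetylthiocholine and DTNB at 37 C; colour from thiocholine reports AChE activity.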

The nature of experiment [11]: qHTS assay to identify small molecule agonists of the progesterone receptor (PR) signaling pathway - cell viability counter screen (AID 1346799; calls by dose curve; also: nearly all actives have a fitted effect of over 45% in size). In outline: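 Viability was scored by ATP luminescence (CellTiter-Glo, 30 min, room temperature) in the same wells used for the reporter readout, after 16 hr compound exposure of PR-UAS-bla HEK293T cells.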
In experiment [12] the target is Thyrotropin-releasing hormone receptor (Homo sapiens) (UniProt P34981). Kind of experiment: qHTS assay to identify small molecule antagonists of the thyrotropin-releasing hormone receptor (TRHR) signaling pathway (AID 1346877; active = well fitted inhibition curve with a large enough effect in the repeat runs, not every such curve was filed as active; also: series mostly up to about 51 µM). Summed up: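 TRHR-expressing HEK293 cells were seeded, cultured 18 h at 37 °C, then loaded with calcium dye for 2 h. Compounds were pre-incubated 5 min at room temperature before 1 nM TRH (final) was added, and kinetic fluorescence was recorded for 3 min.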

The target is the same in experiment [13]. The experiment can be described thus: qHTS assay to identify small molecule agonists of the thyrotropin-releasing hormone receptor (TRHR) signaling pathway (AID 1346891; calls by dose curve; also: series mostly up to about 58 µM). Summed up: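 Kinetic fluorescence (3 min, 1 s intervals) reported intracellular calcium after compound transfer onto TRHR-Hek293 cells pre-loaded with dye for 2 h at 37 °C.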
Experiment [14] is described as follows: Caspase-3/7 induction in HepG2 cells by small molecules, qHTS cell viability counter screen (AID 1346981). Also: series mostly up to about 92 µM; nearly all actives have a fitted effect of over 30% in size. In outline: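 Wild-type HepG2 cells (2,000/well) were allowed to settle for 5 hr at 37 C, 5% CO2, then dosed with compounds in DMSO by pin transfer. After 16 hr at 37 C, CellTiter-Fluor was added and fluorescence read 1 hr later.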
Experiment [15] concerns the target Progesterone receptor (Homo sapiens) (UniProt P06401). Kind of experiment: qHTS assay to identify small molecule agonists of the progesterone receptor (PR) signaling pathway (AID 1346784; calls by dose curve; also: nearly all actives have a fitted effect of over 30% in size). In outline:
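The screen uses PR-UAS-bla HEK 293T cells in charcoal-stripped serum (2%). Compounds are applied for 16 hr at 37C after a 6 hr pre-incubation, and reporter activity is detected with a FRET beta-lactamase substrate after 2 hr at room temperature.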

Experiment [16] shares this target. Kind of experiment: qHTS assay to identify small molecule antagonists of the progesterone receptor (PR) signaling pathway (AID 1346795; active = well fitted inhibition curve with a large enough effect in the signal ratio in the repeat runs, not every such curve was filed as active; the % refers to the signal ratio). Summed up: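 After 6 hr plating at 37C in 2% stripped-serum medium, PR-UAS-bla HEK293T cells got compounds, then 1 nM R5020. Sixteen hours later, LiveBLAzer substrate was applied for 2 hr at room temperature and fluorescence was recorded.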

Experiment [17] can be described thus: Caspase-3/7 induction in CHO-K1 cells by small molecules, qHTS assay (AID 1346980). Also: nearly all actives have a fitted effect of over 15% in size. Summed up: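 Wild-type CHO-K1 cells exposed to compounds for 17hr at 37 C, 5% CO2. Caspase-3/7 activity then measured by Caspase-Glo 3/7 luminescence after 30min at room temperature.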

Chain of Thyrotropin-releasing hormone receptor (Homo sapiens) (P34981 whole entry, looked up): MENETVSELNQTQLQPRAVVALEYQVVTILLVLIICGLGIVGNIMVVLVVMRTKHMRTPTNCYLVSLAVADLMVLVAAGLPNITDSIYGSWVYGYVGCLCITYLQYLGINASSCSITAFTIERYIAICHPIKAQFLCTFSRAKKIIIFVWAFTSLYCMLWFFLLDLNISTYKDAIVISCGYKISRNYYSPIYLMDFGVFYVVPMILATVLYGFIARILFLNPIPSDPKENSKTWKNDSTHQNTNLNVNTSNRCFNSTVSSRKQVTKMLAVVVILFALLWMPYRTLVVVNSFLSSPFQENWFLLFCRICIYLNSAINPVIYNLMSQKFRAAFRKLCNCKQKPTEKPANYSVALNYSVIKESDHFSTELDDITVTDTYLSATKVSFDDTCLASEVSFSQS
Chain of Progesterone receptor (Homo sapiens) (P06401 whole entry, looked up): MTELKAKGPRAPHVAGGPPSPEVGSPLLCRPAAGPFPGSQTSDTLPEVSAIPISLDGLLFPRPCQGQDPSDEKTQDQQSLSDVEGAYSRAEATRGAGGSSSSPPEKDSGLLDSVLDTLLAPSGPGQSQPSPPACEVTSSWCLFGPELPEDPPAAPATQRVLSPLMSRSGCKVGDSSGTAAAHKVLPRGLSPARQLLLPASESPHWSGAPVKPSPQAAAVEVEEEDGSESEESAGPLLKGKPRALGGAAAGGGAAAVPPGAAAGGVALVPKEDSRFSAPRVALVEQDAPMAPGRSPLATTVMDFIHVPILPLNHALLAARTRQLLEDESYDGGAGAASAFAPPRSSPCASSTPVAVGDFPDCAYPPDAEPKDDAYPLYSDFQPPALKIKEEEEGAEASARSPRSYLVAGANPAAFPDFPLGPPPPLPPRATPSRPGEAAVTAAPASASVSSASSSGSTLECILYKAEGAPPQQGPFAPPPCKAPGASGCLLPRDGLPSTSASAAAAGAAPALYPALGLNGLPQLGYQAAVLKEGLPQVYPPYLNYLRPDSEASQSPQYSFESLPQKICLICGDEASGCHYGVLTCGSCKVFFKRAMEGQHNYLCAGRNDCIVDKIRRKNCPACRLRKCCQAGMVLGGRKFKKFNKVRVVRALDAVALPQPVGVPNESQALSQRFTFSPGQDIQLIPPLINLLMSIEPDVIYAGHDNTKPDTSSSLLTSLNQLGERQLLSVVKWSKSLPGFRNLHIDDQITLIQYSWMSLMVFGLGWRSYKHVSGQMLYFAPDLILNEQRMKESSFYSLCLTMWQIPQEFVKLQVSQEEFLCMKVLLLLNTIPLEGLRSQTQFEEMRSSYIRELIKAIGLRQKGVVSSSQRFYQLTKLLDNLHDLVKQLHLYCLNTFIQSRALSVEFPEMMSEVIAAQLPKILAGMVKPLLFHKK
Chain of Nuclear receptor subfamily 1 group I member 2 (Homo sapiens) (O75469 whole entry, looked up): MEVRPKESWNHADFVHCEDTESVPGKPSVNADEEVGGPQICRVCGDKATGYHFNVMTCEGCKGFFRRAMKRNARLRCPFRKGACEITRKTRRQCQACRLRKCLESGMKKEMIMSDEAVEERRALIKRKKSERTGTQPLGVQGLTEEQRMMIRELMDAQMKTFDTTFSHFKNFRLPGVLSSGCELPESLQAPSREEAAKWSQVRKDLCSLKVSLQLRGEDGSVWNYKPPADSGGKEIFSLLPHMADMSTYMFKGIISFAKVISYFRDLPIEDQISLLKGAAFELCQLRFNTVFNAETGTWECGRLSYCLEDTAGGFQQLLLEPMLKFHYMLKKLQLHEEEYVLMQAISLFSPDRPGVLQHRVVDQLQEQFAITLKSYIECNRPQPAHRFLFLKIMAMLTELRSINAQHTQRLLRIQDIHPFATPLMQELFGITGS
Chain of Acetylcholinesterase (Homo sapiens) (P22303 whole entry, looked up): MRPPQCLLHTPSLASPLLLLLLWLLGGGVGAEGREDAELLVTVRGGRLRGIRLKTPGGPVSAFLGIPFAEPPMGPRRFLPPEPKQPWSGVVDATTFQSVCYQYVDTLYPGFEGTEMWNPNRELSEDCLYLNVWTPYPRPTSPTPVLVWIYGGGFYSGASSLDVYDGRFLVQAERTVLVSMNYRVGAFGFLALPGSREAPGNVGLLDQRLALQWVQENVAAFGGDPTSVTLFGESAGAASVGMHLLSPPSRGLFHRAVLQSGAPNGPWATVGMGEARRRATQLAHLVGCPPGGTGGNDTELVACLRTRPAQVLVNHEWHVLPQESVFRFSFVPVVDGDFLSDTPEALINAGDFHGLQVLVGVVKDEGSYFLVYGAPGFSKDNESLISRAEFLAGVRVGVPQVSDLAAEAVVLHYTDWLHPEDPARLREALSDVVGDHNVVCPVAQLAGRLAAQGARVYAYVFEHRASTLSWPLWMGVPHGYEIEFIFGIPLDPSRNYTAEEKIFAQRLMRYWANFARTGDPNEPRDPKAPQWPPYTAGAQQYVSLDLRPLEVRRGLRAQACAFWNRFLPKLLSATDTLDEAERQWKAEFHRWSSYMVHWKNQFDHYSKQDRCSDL

Turning to `CCC(C)(C)c1cc(-n2nc3ccccc3n2)c(O)c(C(C)(C)CC)c1`, the Potency entry in experiment [1], in experiment [2], in [3], in [6], in experiment [7] and in [8] was “inactive” each time. Besides, the Potency entry in [10] was “inactive”. Moreover, the result in [4] and in experiment [5] was inactive. The Potency in experiment [9] was 69.6 µM (active).
As to `Cc1cc(C)nc(Nc2ccccc2)n1`, the Potency entry in experiment [1], in [2], in experiment [11], in experiment [3], in experiment [6] and in [7] was “inactive” throughout. Moreover, the Potency result in [8], in experiment [14] and in experiment [10] was “inactive” each time. Moreover, the call in experiment [4], in [5], in experiment [12] and in experiment [13] was inactive.
Consider `[Cl][Sn]([Cl])([Cl])[Cl]`, for which the Potency entry in experiment [15], in [16], in [2], in experiment [11], in [3] and in experiment [6] was “inactive” throughout. The Potency entry in [7], in experiment [8], in experiment [14] and in experiment [10] was “inactive” in each case. The molecule was called inactive in [4], in [5], in experiment [12] and in [13].
`N#Cc1ccncc1`: the Potency result in experiment [1], in experiment [2], in [11], in experiment [3], in [6] and in experiment [7] was “inactive” in each case. The Potency result in experiment [8], in experiment [17], in experiment [14], in experiment [9] and in experiment [10] was “inactive” throughout. The outcome in [4] and in [5] was inactive.
Turning to `CC1(C)COP(Oc2ccccc2)OC1`, the Potency result in [1], in experiment [2], in [11], in experiment [3], in experiment [7] and in [8] was “inactive” throughout. The Potency result in experiment [17], in [14], in experiment [9] and in experiment [10] was “inactive” in each case. For the same molecule, the outcome in experiment [4], in experiment [5], in experiment [12] and in experiment [13] was inactive.
Take `CCOP(=S)(OCC)Oc1nc(Cl)n(C(C)C)n1`: the Potency result in [1], in [2], in [3], in experiment [6], in [7] and in experiment [8] was “inactive” in each case. Also, the Potency result in [17] and in experiment [14] was “inactive” throughout. Besides, the call in [4], in experiment [5], in experiment [12] and in experiment [13] was inactive. In addition, the Potency in experiment [9] is 6.86 µM (active).
With `CCS(=O)(=O)CCSP(=O)(OC)OC`, the Potency entry in [15], in [16], in experiment [2], in [11], in experiment [3] and in experiment [6] was “inactive” throughout. The Potency result in experiment [7], in experiment [8], in experiment [17], in [14] and in [9] was “inactive” in each case. In addition, the outcome in experiment [4] and in experiment [5] was inactive.
Take `O=C(N[C@H]1CN2CCC1CC2)c1cc2ccoc2cn1`: the Potency result in experiment [1], in experiment [2], in [11], in experiment [3], in experiment [6] and in experiment [7] was “inactive” throughout. The Potency result in experiment [8], in experiment [17] and in experiment [9] was “inactive” in each case. The outcome in [4], in [5], in experiment [12] and in experiment [13] was inactive.
For the molecule `CNNC`, the Potency result in experiment [1], in experiment [2], in experiment [11], in experiment [3], in [6] and in experiment [7] was “inactive” throughout. Besides, the Potency entry in experiment [8], in [17], in experiment [14], in experiment [9] and in experiment [10] was “inactive” in each case. Also, the molecule was called inactive in experiment [4], in experiment [5], in [12] and in [13].
